Reference: PubChem BioAssay AID720650 (Broad Institute, 2013)
A number with no mark means an inactive call. Activity calls are given as the source filed them. The rule behind the calls is not given here.

test: C difficile toxins, biochemical counterscreen, UDPG substrate absence, confirmatory dose response (AID 720650); settings: series mostly up to 19.5 µM; activity change, negative = inhibition: at the top concentration

SMILES | AC50 | activity change, negative = inhibition
Cc1ccccc1S(=O)(=O)N1CCCc2nc(C)c(C)cc21 | > 39 µM | –
CC(C)CNC(=O)C(=O)NCC1CCCN1S(=O)(=O)c1cccs1 (centres undefined) | – | -5.14%
Cc1ccc(NNC(=O)c2ccno2)cc1Cl | 0.401 µM (active) | –
Cc1ccc(C(=O)Nc2ncc([N+](=O)[O-])s2)cc1 | > 39 µM | –
CN(C)c1ccc(NC(=O)/C=C/c2c(Cl)cccc2Cl)cc1 | – | 2.86%
CC(=O)c1cccc(OCC(=O)c2cc(C)n(-c3cc(C)on3)c2C)c1 | 12 µM (active) | –
Cn1c(=O)c2c([nH]c(=S)n2Cc2ccc(Cl)cc2)n(C)c1=O | – | -22.4%
COc1ccc(/C=C/c2nc3ccccc3n2C)cc1 | > 39 µM | –
CC(=O)Oc1ccc(/C=N/NC(=O)CCSc2ccccc2)cc1 | – | 17.6%
CCc1ccc(NC(=O)c2cc(C)on2)cc1 | – | -14.7%
COc1cc2[nH]c(=S)n(Cc3cccs3)c(=O)c2cc1OC | – | -10.4%
CCS(=O)(=O)c1ccc2oc(Nc3ccc(C(C)(C)C)cc3)nc2c1 | – | -6.91%
CNC(=O)C1CCN(S(=O)(=O)c2c(C)noc2/C=C/c2ccc(C)cc2)CC1 | – | -2.85%
Cc1cc(C(=O)Nc2ncc(C)s2)c2ccccc2n1 | – | 3.29%
NC1=NC[C@H](Cc2ccc(O)cc2)N1CCc1cc(C(F)(F)F)cc(C(F)(F)F)c1 | – | -12.2%
C[C@H](CO)N1C[C@H](C)[C@@H](CN(C)C(=O)Nc2ccc(C(F)(F)F)cc2)Oc2c(cccc2N(C)C)C1=O | 19 µM (active) | –
Cc1cc(C(=O)N2CCN(Cc3ccccc3)CC2)ccc1[N+](=O)[O-] | – | 6.71%
CC(C)Cc1nnc(NC(=O)CCC(=O)NCc2ccccc2Cl)s1 | – | -3.67%
CNC(=O)C[C@H]1CC[C@@H]2[C@@H](COc3ccc(NC(=O)c4cccc(OC)c4)cc3C(=O)N2C)O1 | – | -18.7%
CN(C)CCNc1cccc2sc3ccc(O)cc3c(=O)c12 | 4.36 µM (active) | –

SMILES | AC50 | activity change, negative = inhibition
O=C1Cc2cc(S(=O)(=O)NCc3ccccc3Cl)cc3c2N1CCC3 | – | 6.63%
COc1ccc(/C=C/c2onc(C)c2S(=O)(=O)N2CCC(C(=O)N3CCC(C)CC3)CC2)cc1 | – | -5.37%
Cc1cccc(OCCC(=O)NCC(=O)Nc2cccc(C)c2C)c1 | 16.4 µM (active) | –
CN1CCN(CC(=O)Nc2cc(N(C)C)nc3ccccc23)CC1 | – | 8.85%
CSc1nc2c(c(=O)[nH]c(=O)n2C)n1Cc1ccccc1 | – | -0.889%
COc1ccccc1C(=O)Nc1cccc(Oc2c(F)c(F)c(F)c(F)c2F)c1 | > 39 µM | –
O=C(C[C@@H]1CC[C@H]2[C@@H](COC[C@H](O)CN2C(=O)c2ccccn2)O1)NC1CCC1 | – | -6.78%
Clc1ccc(-c2nc3ccc(Cl)cn3c2Cc2ccccc2)cc1 | – | -11.8%
CN(c1ccccc1)S(=O)(=O)c1cccc(C(=O)NCCc2ccc(O)c(O)c2)c1 | – | 1.79%
CC(C)(C)N1C(=O)c2ccc(C(=O)Nc3ccc(O)cc3)cc2C1=O | 8.25 µM (active) | –
CS(=O)(=O)Nc1cccc(C2=NN(C(=O)c3ccccc3)C(c3cccs3)C2)c1 (centres undefined) | – | -13.6%
CN1C(=O)c2cc(NC(=O)c3cccc(F)c3)ccc2OC[C@@H]2O[C@@H](CC(=O)NCC3CCCCC3)CC[C@H]21 | inactive | –
Nc1nc(CCOc2ccc(F)cc2)cs1 | – | -9.71%
CCC(=O)Nc1ccc2c(c1)OC[C@H](C)N(C(=O)NC(C)C)C[C@H](C)[C@H](OC)CN(C)C2=O | – | -3.05%
CC(C)CNC(=O)c1c(F)c(F)c(F)c(F)c1F | – | 2.96%
CCOc1ccccc1/C=C/c1onc(C)c1S(=O)(=O)N1CCC(C(=O)NC(C)C)CC1 | – | 2.28%
COC(=O)CN1C(C)=Nc2ccc(Br)cc2C1c1ccccc1 (centres undefined) | – | -11.4%
O=C(OCn1nnc2ccccc2c1=O)c1cc2ccccc2o1 | – | -1.31%
COc1nc(C)cc(C)c1S(=O)(=O)c1ccc(Cl)cc1 | – | -8.33%
